Measured values as given in PubChem BioAssay (EPA / NIEHS).
Active and inactive are the calls of the source. How the source made its calls: active means hit-call score of the fitted dose curve at least 0.9, where 1 is the maximum; inactive means score below 0.9.

Tests used:
[1] = biological target: CCAAT/enhancer-binding protein beta (Homo sapiens) (UniProt P17676); assay: ATG_C_EBP_CIS: Attagene CIS-FACTORIAL HepG2 Assay for human CCAAT/Enhancer Binding Protein (C/EBP) beta (AID 2282927); conditions: HepG2 Attagene cis-factorial transcription factor reporter; actives raise or lower the signal
Sequence of CCAAT/enhancer-binding protein beta (Homo sapiens) (P17676 whole entry, looked up, the tested form may be a part): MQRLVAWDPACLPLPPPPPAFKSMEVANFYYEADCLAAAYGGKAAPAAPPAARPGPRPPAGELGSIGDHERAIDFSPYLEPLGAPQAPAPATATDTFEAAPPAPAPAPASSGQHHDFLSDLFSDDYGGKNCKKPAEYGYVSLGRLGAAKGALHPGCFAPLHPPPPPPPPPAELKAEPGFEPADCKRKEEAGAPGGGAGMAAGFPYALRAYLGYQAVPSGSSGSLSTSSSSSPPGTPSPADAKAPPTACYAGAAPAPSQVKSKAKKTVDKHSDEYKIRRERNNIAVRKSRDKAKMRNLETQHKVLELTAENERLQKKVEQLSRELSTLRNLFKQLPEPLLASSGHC
Procedure, shortened: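 Chemical-treated HepG2 cells (24 h) bearing cis-regulated reporter constructs were processed for total RNA, then reverse transcription, PCR amplification, fluorescent primer extension and fragment analysis; gain- and loss-of-signal were fitted against DMSO.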

[2] = ATG_CMV_CIS: Attagene CIS-FACTORIAL HepG2 Assay for human CMV (Internal Marker) (AID 2282928); conditions: HepG2 CMV promoter reporter, transcription factor profiling; actives raise or lower the signal;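 further: endpoint acts as a background internal control marker rather than a target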
Procedure, shortened: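 Endogenous transcription factor activity read in HepG2 via transfected cis-promoter reporter units. After 24 h dosing, reporter mRNA measured by RT-PCR/capillary electrophoresis; gain or loss of signal fit relative to DMSO.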

[3] = ATG_DR4_LXR_CIS: Attagene CIS-FACTORIAL HepG2 Assay for human Liver X Receptor (LXR), DR4 submotif (AID 2282929); conditions: HepG2 Attagene DR4 cis-reporter, mRNA transcription; actives raise or lower the signal
Procedure, shortened: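 Total RNA from 24 h-treated, MRTU-transfected HepG2 cells underwent reverse transcription, PCR, fluorescent primer extension and restriction digestion before capillary electrophoresis. Both increases and decreases in reporter signal were fitted against DMSO.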

[4] = ATG_AP_1_CIS: Attagene CIS-FACTORIAL HepG2 Assay for human Activator Protein 1 (AP-1) (AID 2282931); conditions: HepG2 Attagene cis-factorial AP-1 reporter mRNA; actives raise or lower the signal
Procedure, shortened: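 HepG2, transient cis-reporter transfection; 24 h; readout RT-PCR/CE fluorescence; DMSO baseline, gain and loss fitted.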

[5] = ATG_AP_2_CIS: Attagene CIS-FACTORIAL HepG2 Assay for human Activator Protein 2 (AP-2) (AID 2282932); conditions: HepG2 AP-2 cis-reporter, Attagene transcription factor profiling; actives raise or lower the signal
Procedure, shortened: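 HepG2 cells were transiently transfected with multiple cis-promoter reporter transcription units and dosed for 24 h. Reporter mRNA was measured by RT-PCR with capillary electrophoresis fluorescence; bidirectional fits relative to DMSO baseline.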

[6] = ATG_BRE_CIS: Attagene CIS-FACTORIAL HepG2 Assay for human Bone Morphogenetic Protein (BMP) Response Element (BRE) (AID 2282933); conditions: HepG2 BMP response element reporter, Attagene transcription factor profiling; actives raise or lower the signal
Procedure, shortened: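 HepG2 cells transiently transfected with CIS reporter units (endogenous TF activity, BMP response element), dosed 24 h. Reporter mRNA quantified by RT-PCR, fluorescent labelling and capillary electrophoresis; bidirectional fit vs DMSO baseline.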

[7] = biological target: Transcription factor E2F1 (Homo sapiens) (UniProt Q01094); assay: ATG_E2F_CIS: Attagene CIS-FACTORIAL HepG2 Assay for human E2F Transcription Factor 1 (AID 2282935); conditions: HepG2 Attagene cis-reporter, E2F reporter RNA transcripts; actives raise or lower the signal
Sequence of Transcription factor E2F1 (Homo sapiens) (Q01094 whole entry, looked up): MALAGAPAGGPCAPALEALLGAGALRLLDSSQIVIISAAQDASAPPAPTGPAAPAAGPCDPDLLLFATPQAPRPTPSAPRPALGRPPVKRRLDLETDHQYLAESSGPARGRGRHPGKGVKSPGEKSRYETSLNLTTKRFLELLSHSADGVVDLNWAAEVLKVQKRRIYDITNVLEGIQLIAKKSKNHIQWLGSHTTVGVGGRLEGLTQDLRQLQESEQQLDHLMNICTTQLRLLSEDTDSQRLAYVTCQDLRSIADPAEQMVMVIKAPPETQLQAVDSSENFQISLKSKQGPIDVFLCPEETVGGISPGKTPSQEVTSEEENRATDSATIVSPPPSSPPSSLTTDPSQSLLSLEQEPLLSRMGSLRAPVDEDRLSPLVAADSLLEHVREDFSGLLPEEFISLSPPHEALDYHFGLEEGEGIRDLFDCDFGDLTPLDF
Procedure, shortened: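 HepG2 cells transiently transfected with multiplexed cis-element reporter units, dosed for 24 h. Reporter mRNA measured by RT-PCR, 6-FAM primer-extension labeling, HpaI digestion and capillary electrophoresis; bidirectional fit versus DMSO baseline.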

[8] = ATG_E_Box_CIS: Attagene CIS-FACTORIAL HepG2 Assay for human Enhancer Box (E-box) (AID 2282936); conditions: HepG2 E-box cis-reporter transcription, actives raise or lower the signal
Procedure, shortened: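 HepG2 cells transiently transfected with multiplexed cis-element reporter units sensing endogenous transcription factor activity; 24 h compound exposure. Reporter mRNA measured by RT-PCR, 6-FAM primer extension, HpaI digestion and capillary electrophoresis; bidirectional fit versus DMSO.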

[9] = ATG_M_61_CIS: Attagene CIS-FACTORIAL HepG2 Assay for M61 Transcription Factor (Internal Marker) (AID 2282937); conditions: HepG2 Attagene CIS-FACTORIAL M61 internal marker reporter; actives raise or lower the signal
Procedure, shortened: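 Transfect HepG2 with MRTUs; dose 24 h; isolate RNA; reverse-transcribe with DNase I treatment; PCR-amplify, FAM-label and cut with HpaI for 2 h at 37 C; resolve by CE. Bidirectional fitting against DMSO.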

[10] = ATG_EGR_CIS: Attagene CIS-FACTORIAL HepG2 Assay for human Early Growth Response 1 (EGR1) (AID 2282938); conditions: HepG2 Attagene CIS-FACTORIAL EGR reporter mRNA; actives raise or lower the signal
Procedure, shortened: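 After a 24 h treatment of transiently transfected HepG2 cells, total RNA was reverse-transcribed and reporter sequences PCR-amplified, labelled and run on capillary electrophoresis. Reporters sit under cis-regulatory promoters sensing endogenous factors.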

[11] = ATG_Ets_CIS: Attagene CIS-FACTORIAL HepG2 Assay for human Erythroblast Transformation Specific (ETS) (AID 2282941); conditions: HepG2 ETS cis-reporter transcription, actives raise or lower the signal
Procedure, shortened: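 Steps: transfect HepG2 with multiple reporter units; treat compound 24 h; isolate RNA, DNase-treat, reverse-transcribe; PCR-amplify, label with 6-FAM, digest with HpaI; separate by capillary electrophoresis. Activity fitted both directions versus DMSO.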

[12] = ATG_GATA_CIS: Attagene CIS-FACTORIAL HepG2 Assay for human GATA Binding Protein (AID 2282944); conditions: HepG2 GATA cis-element reporter, Attagene multiplex mRNA; actives raise or lower the signal
Procedure, shortened: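 HepG2 cells transiently transfected with multiplexed cis-element reporter units measure endogenous GATA activity; after 24 h compound exposure, reporter mRNA quantified by RT-PCR and capillary electrophoresis. Changes fitted in both directions vs DMSO.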

[13] = ATG_GLI_CIS: Attagene CIS-FACTORIAL HepG2 Assay for human Zinc Finger Protein GLI1 (AID 2282945); conditions: HepG2, Attagene cis-factorial reporter mRNA, GLI element; actives raise or lower the signal
Procedure, shortened: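 HepG2 cells transiently transfected with cis-promoter multiplexed reporter units report endogenous transcription factor activity. After 24 h chemical exposure, reporter mRNA was quantified by RT-PCR, 6-FAM labelling, HpaI digestion and capillary electrophoresis, with bidirectional fitting against DMSO.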

[14] = ATG_ISRE_CIS: Attagene CIS-FACTORIAL HepG2 Assay for human Interferon Regulatory Factor 1 (IRF1) binding to an Interferon-Stimulated Response Element (ISRE) (AID 2282948); conditions: HepG2 ISRE cis-reporter (Attagene), mRNA transcription readout; actives raise or lower the signal
Procedure, shortened: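 Transfected HepG2 (multiple reporter transcription units, cis elements) dosed 24 h. RNA → oligo(dT) RT → PCR → 6-FAM primer extension → HpaI → CE. DMSO = negative control/baseline.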

[15] = ATG_M_32_CIS: Attagene CIS-FACTORIAL HepG2 Assay for M32 Transcription Factor (Internal Marker) (AID 2282949); conditions: HepG2 Attagene cis-factorial M32 reporter, mRNA; actives raise or lower the signal;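 further: background control marker of the multiplexed CIS panel rather than a real target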
Procedure, shortened: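 Internal background marker read-out: RT-PCR/capillary electrophoresis fluorescence of reporter transcripts from transiently transfected HepG2 cells after 24 h chemical exposure. Activity fitted bidirectionally relative to DMSO negative control.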

[16] = ATG_M_06_CIS: Attagene CIS-FACTORIAL HepG2 Assay for M06 Transcription Factor (Internal Marker) (AID 2282950); conditions: HepG2 Attagene CIS-FACTORIAL M06 internal marker reporter; actives raise or lower the signal
Procedure, shortened: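 Internal background marker within multiplexed cis-reporter HepG2 system. Cells transiently transfected, dosed 24 h; reporter mRNA measured by RT-PCR, HpaI digestion and capillary electrophoresis. Bidirectional fit relative to DMSO.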

[17] = biological target: Hepatocyte nuclear factor 6 (Homo sapiens) (UniProt Q9UBC0); assay: ATG_HNF6_CIS: Attagene CIS-FACTORIAL HepG2 Assay for human Hepatocyte Nuclear Factor 6 (HNF6) (AID 2282952); conditions: HepG2 Attagene cis-factorial HNF6 reporter transcription; actives raise or lower the signal
Sequence of Hepatocyte nuclear factor 6 (Homo sapiens) (Q9UBC0 whole entry, looked up): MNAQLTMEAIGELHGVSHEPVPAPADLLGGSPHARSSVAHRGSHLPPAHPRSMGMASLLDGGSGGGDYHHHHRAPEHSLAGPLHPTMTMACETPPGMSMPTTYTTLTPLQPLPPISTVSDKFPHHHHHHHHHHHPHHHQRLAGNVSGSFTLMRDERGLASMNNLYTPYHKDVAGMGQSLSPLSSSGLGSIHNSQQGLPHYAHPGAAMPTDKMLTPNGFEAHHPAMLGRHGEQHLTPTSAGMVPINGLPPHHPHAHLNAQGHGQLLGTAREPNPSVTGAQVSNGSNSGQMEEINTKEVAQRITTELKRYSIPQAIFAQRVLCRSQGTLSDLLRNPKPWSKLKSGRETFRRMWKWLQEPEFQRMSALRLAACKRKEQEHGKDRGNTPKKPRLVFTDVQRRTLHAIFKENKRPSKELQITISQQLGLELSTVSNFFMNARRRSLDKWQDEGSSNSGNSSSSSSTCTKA
Procedure, shortened: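 Transiently transfected HepG2 cells expressing cis-regulated reporter transcription units were exposed to chemical for 24 h in a 24-well format. Reporter transcript abundance was determined by fluorescence capillary electrophoresis.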

[18] = ATG_MRE_CIS: Attagene CIS-FACTORIAL HepG2 Assay for human Metal Responsive Element (MRE) (AID 2282954); conditions: HepG2 MRE cis-reporter transcription, Attagene multiplex; actives raise or lower the signal
Procedure, shortened: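 HepG2 cells transiently transfected with multiple cis-element reporter units measure endogenous MTF1-driven transcription. After 24 h compound exposure, reporter mRNA is quantified by RT-PCR with 6-FAM labelling, HpaI digestion and capillary electrophoresis; bidirectional fits versus DMSO.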

[19] = ATG_PXRE_CIS: Attagene CIS-FACTORIAL HepG2 Assay for human Pregnane X Receptor Element (PXRE) (AID 2282957); conditions: HepG2 Attagene CIS-FACTORIAL PXRE reporter, mRNA; actives raise or lower the signal
Procedure, shortened: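 Cis-element reporter mRNA in human hepatoma HepG2 cells is measured 24 h post-dosing by RT-PCR, primer-extension labeling and capillary electrophoresis; gain or loss of signal is fitted relative to DMSO.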

[20] = ATG_Sox_CIS: Attagene CIS-FACTORIAL HepG2 Assay for human SRY-box transcription factor (SOX) (AID 2282960); conditions: HepG2 Attagene cis-factorial SOX reporter, mRNA; actives raise or lower the signal
Procedure, shortened: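 HepG2, cis reporter units, 24 h exposure. Reporter mRNA: RT-PCR → FAM labelling → HpaI → CE fluorescence. Bidirectional fit vs DMSO.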

Measured: AC50

N#Cc1cccc(C#N)c1
inactive: all assays above

CCOP(O)OCC
active: [19] 30.1 µM
inactive: all other assays above

CCc1cccc(C)c1N(C(=O)CCl)[C@@H](C)COC
active: [10] 57.9 µM | [18] 31.3 µM | [19] 0.474 µM
inactive: all other assays above

CCOP(=O)(OCC)OCC
inactive: all assays above

Cc1ccc(OP(=O)(Oc2ccc(C)cc2)Oc2ccc(C)cc2)cc1 (tested in a mixture with another compound)
active: [3] 9.36 µM | [14] 100 µM | [19] 0.519 µM
inactive: all other assays above

C=CC(=O)OC
inactive: all assays above
